This is an account of results in paper PMC12820563, “FoxP3 forms a head-to-head dimer in vivo and stabilizes its multimerization on adjacent microsatellites”.

The full ranking holds about 16,000 sequences; the median of “rpm ratio (pull-down/input)” is about 0.94, and the highest 2% start at about 1.7. This excerpt belongs to a sample that is enriched for the highest values.

The assay addresses T1, MBP-FoxP1dN (Mus musculus, UniProt P58462 326-579).
T1 sequence: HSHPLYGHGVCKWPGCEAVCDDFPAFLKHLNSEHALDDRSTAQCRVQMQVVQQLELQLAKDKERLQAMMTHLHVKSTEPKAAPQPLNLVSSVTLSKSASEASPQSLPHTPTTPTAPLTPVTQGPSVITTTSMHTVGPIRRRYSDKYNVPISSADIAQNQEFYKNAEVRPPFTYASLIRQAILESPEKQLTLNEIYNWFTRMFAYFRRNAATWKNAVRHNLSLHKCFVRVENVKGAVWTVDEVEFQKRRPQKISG
The assay is described as follows: PD-seq (MBP pull-down with sequencing); 20 mM Tris-HCl pH 7.5, 100 mM NaCl, 1.5 mM MgCl2, 0.4 uM protein, 0.1 uM dsDNA library, 30 min, room temperature, amylose pull-down; high values mean tight binding. The conditions noted are these: protein: recombinant; tags: His6-MBP; chain copies: 2; dsDNA, one strand shown. Put shortly:
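Binding is reads-per-million enrichment of pull-down over input, with replicates pooled. It comes from 30 min room-temperature incubation in Tris pH 7.5 buffer with NaCl and MgCl2 of 0.4 µM His6-MBP-tagged, N-terminally truncated mouse FoxP3 or FoxP1 fragment from E. coli with 0.1 µM Klenow-filled degenerate double-stranded DNA library, followed by amylose resin capture, three washes and Illumina sequencing of the released DNA.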
Consider “GATGATTGTTCTCCCAGCTGATGAATTTGCTTTTTCGAGTAAACAAATTTTCCTAATCTTTCTGTTCAAGCGCCATCTAC”, for which the binding signal is 1.21 RPM ratio (pull-down/input).

As for “GATGATTGTTCTCCCAGCTGATGAATTTATTGTGTCGAGTAAACAAATTTTCCTAATCTTTCTGTTCAAGCGCCATCTAC”, the binding signal is 1.88 RPM ratio (pull-down/input).

Take “GATGATTGTTCTCCCAGCTGATGAATTTTGTGTTTCGAGTAAACAAATTTTCCTAATCTTTCTGTTCAAGCGCCATCTAC”: the binding signal is 1.58 RPM ratio (pull-down/input).

On to “GATGATTGTTCTCCCAGCTGATGAATTATAATTCTCGAGTAAACAAATTTTCCTAATCTTTCTGTTCAAGCGCCATCTAC”, for which the binding signal is 0.978 RPM ratio (pull-down/input).

“GATGATTGTTCTCCCAGCTGATGAATTGGTATTGTCGAGTAAACAAATTTTCCTAATCTTTCTGTTCAAGCGCCATCTAC”: the binding signal is 2.44 RPM ratio (pull-down/input).

“GATGATTGTTCTCCCAGCTGATGAATTTTTTATTTCGAGTAAACAAATTTTCCTAATCTTTCTGTTCAAGCGCCATCTAC”: the binding signal was 1.04 RPM ratio (pull-down/input).

As to “GATGATTGTTCTCCCAGCTGATGAATTTTGGTTATCGAGTAAACAAATTTTCCTAATCTTTCTGTTCAAGCGCCATCTAC”, the binding signal is 1.17 RPM ratio (pull-down/input).

In the case of “GATGATTGTTCTCCCAGCTGATGAATTATGTGTATCGAGTAAACAAATTTTCCTAATCTTTCTGTTCAAGCGCCATCTAC”, the binding signal was 1.92 RPM ratio (pull-down/input).

With “GATGATTGTTCTCCCAGCTGATGAATTTATATCATCGAGTAAACAAATTTTCCTAATCTTTCTGTTCAAGCGCCATCTAC”, the binding signal was 1.27 RPM ratio (pull-down/input).

Turning to “GATGATTGTTCTCCCAGCTGATGAATTTTTCTTGTCGAGTAAACAAATTTTCCTAATCTTTCTGTTCAAGCGCCATCTAC”, the binding signal was 1.1 RPM ratio (pull-down/input).

On to “GATGATTGTTCTCCCAGCTGATGAATTATGTTGATCGAGTAAACAAATTTTCCTAATCTTTCTGTTCAAGCGCCATCTAC”, for which the binding signal was 2.81 RPM ratio (pull-down/input).

As to “GATGATTGTTCTCCCAGCTGATGAATTAATTCAATCGAGTAAACAAATTTTCCTAATCTTTCTGTTCAAGCGCCATCTAC”, the binding signal was 0.961 RPM ratio (pull-down/input).

As for “GATGATTGTTCTCCCAGCTGATGAATTTTGTAAATCGAGTAAACAAATTTTCCTAATCTTTCTGTTCAAGCGCCATCTAC”, the binding signal is 1.5 RPM ratio (pull-down/input).

Turning to “GATGATTGTTCTCCCAGCTGATGAATTCGCCACTTCGAGTAAACAAATTTTCCTAATCTTTCTGTTCAAGCGCCATCTAC”, the binding signal was 0.857 RPM ratio (pull-down/input).

As for “GATGATTGTTCTCCCAGCTGATGAATTTCTGATGTCGAGTAAACAAATTTTCCTAATCTTTCTGTTCAAGCGCCATCTAC”, the binding signal is 1.23 RPM ratio (pull-down/input).

Consider “GATGATTGTTCTCCCAGCTGATGAATTTCGCATGTCGAGTAAACAAATTTTCCTAATCTTTCTGTTCAAGCGCCATCTAC”, for which the binding signal was 0.944 RPM ratio (pull-down/input).

With “GATGATTGTTCTCCCAGCTGATGAATTGTGTATATCGAGTAAACAAATTTTCCTAATCTTTCTGTTCAAGCGCCATCTAC”, the binding signal was 1.9 RPM ratio (pull-down/input).

Consider “GATGATTGTTCTCCCAGCTGATGAATTAAATCTGTCGAGTAAACAAATTTTCCTAATCTTTCTGTTCAAGCGCCATCTAC”, for which the binding signal was 0.778 RPM ratio (pull-down/input).

In the case of “GATGATTGTTCTCCCAGCTGATGAATTGATGTTATCGAGTAAACAAATTTTCCTAATCTTTCTGTTCAAGCGCCATCTAC”, the binding signal is 2.17 RPM ratio (pull-down/input).

In the case of “GATGATTGTTCTCCCAGCTGATGAATTTTTTCTGTCGAGTAAACAAATTTTCCTAATCTTTCTGTTCAAGCGCCATCTAC”, the binding signal is 0.986 RPM ratio (pull-down/input).

Turning to “GATGATTGTTCTCCCAGCTGATGAATTGTTGTGATCGAGTAAACAAATTTTCCTAATCTTTCTGTTCAAGCGCCATCTAC”, the binding signal was 2.32 RPM ratio (pull-down/input).

Take “GATGATTGTTCTCCCAGCTGATGAATTACCAACATCGAGTAAACAAATTTTCCTAATCTTTCTGTTCAAGCGCCATCTAC”: the binding signal is 1.94 RPM ratio (pull-down/input).

Take “GATGATTGTTCTCCCAGCTGATGAATTGTGTAATTCGAGTAAACAAATTTTCCTAATCTTTCTGTTCAAGCGCCATCTAC”: the binding signal is 1.32 RPM ratio (pull-down/input).

On to “GATGATTGTTCTCCCAGCTGATGAATTTCTTGTTTCGAGTAAACAAATTTTCCTAATCTTTCTGTTCAAGCGCCATCTAC”, for which the binding signal was 1.14 RPM ratio (pull-down/input).

On to “GATGATTGTTCTCCCAGCTGATGAATTAGTAATTTCGAGTAAACAAATTTTCCTAATCTTTCTGTTCAAGCGCCATCTAC”, for which the binding signal was 1.07 RPM ratio (pull-down/input).

Turning to “GATGATTGTTCTCCCAGCTGATGAATTGTATTCTTCGAGTAAACAAATTTTCCTAATCTTTCTGTTCAAGCGCCATCTAC”, the binding signal was 1.26 RPM ratio (pull-down/input).

As to “GATGATTGTTCTCCCAGCTGATGAATTATTCTTGTCGAGTAAACAAATTTTCCTAATCTTTCTGTTCAAGCGCCATCTAC”, the binding signal is 1.16 RPM ratio (pull-down/input).

For “GATGATTGTTCTCCCAGCTGATGAATTGAGATCATCGAGTAAACAAATTTTCCTAATCTTTCTGTTCAAGCGCCATCTAC”, the binding signal is 0.904 RPM ratio (pull-down/input).

As for “GATGATTGTTCTCCCAGCTGATGAATTTAATGTTTCGAGTAAACAAATTTTCCTAATCTTTCTGTTCAAGCGCCATCTAC”, the binding signal is 1.15 RPM ratio (pull-down/input).

For the sequence “GATGATTGTTCTCCCAGCTGATGAATTTGAAATCTCGAGTAAACAAATTTTCCTAATCTTTCTGTTCAAGCGCCATCTAC”, the binding signal was 0.737 RPM ratio (pull-down/input).

With “GATGATTGTTCTCCCAGCTGATGAATTATTAGATTCGAGTAAACAAATTTTCCTAATCTTTCTGTTCAAGCGCCATCTAC”, the binding signal was 1.08 RPM ratio (pull-down/input).

Regarding “GATGATTGTTCTCCCAGCTGATGAATTTTCTTTGTCGAGTAAACAAATTTTCCTAATCTTTCTGTTCAAGCGCCATCTAC”, the binding signal was 1.11 RPM ratio (pull-down/input).

For the sequence “GATGATTGTTCTCCCAGCTGATGAATTCTAATCCTCGAGTAAACAAATTTTCCTAATCTTTCTGTTCAAGCGCCATCTAC”, the binding signal is 0.781 RPM ratio (pull-down/input).

Consider “GATGATTGTTCTCCCAGCTGATGAATTGCTTATTTCGAGTAAACAAATTTTCCTAATCTTTCTGTTCAAGCGCCATCTAC”, for which the binding signal was 1.62 RPM ratio (pull-down/input).

Regarding “GATGATTGTTCTCCCAGCTGATGAATTAGACGCGTCGAGTAAACAAATTTTCCTAATCTTTCTGTTCAAGCGCCATCTAC”, the binding signal was 0.99 RPM ratio (pull-down/input).

Turning to “GATGATTGTTCTCCCAGCTGATGAATTTCTGTTGTCGAGTAAACAAATTTTCCTAATCTTTCTGTTCAAGCGCCATCTAC”, the binding signal was 2.16 RPM ratio (pull-down/input).

In the case of “GATGATTGTTCTCCCAGCTGATGAATTTTTGTACTCGAGTAAACAAATTTTCCTAATCTTTCTGTTCAAGCGCCATCTAC”, the binding signal was 1.14 RPM ratio (pull-down/input).

With “GATGATTGTTCTCCCAGCTGATGAATTACTACAATCGAGTAAACAAATTTTCCTAATCTTTCTGTTCAAGCGCCATCTAC”, the binding signal was 1.55 RPM ratio (pull-down/input).

Turning to “GATGATTGTTCTCCCAGCTGATGAATTCGGCTCCTCGAGTAAACAAATTTTCCTAATCTTTCTGTTCAAGCGCCATCTAC”, the binding signal is 0.747 RPM ratio (pull-down/input).

Regarding “GATGATTGTTCTCCCAGCTGATGAATTACCCATATCGAGTAAACAAATTTTCCTAATCTTTCTGTTCAAGCGCCATCTAC”, the binding signal is 1.07 RPM ratio (pull-down/input).

For the sequence “GATGATTGTTCTCCCAGCTGATGAATTATTTATATCGAGTAAACAAATTTTCCTAATCTTTCTGTTCAAGCGCCATCTAC”, the binding signal was 1.75 RPM ratio (pull-down/input).

Consider “GATGATTGTTCTCCCAGCTGATGAATTATGATGTTCGAGTAAACAAATTTTCCTAATCTTTCTGTTCAAGCGCCATCTAC”, for which the binding signal was 1.22 RPM ratio (pull-down/input).

Turning to “GATGATTGTTCTCCCAGCTGATGAATTTGCAATATCGAGTAAACAAATTTTCCTAATCTTTCTGTTCAAGCGCCATCTAC”, the binding signal is 1.34 RPM ratio (pull-down/input).

On to “GATGATTGTTCTCCCAGCTGATGAATTACTCCTCTCGAGTAAACAAATTTTCCTAATCTTTCTGTTCAAGCGCCATCTAC”, for which the binding signal was 1.05 RPM ratio (pull-down/input).

As to “GATGATTGTTCTCCCAGCTGATGAATTAGTGTTGTCGAGTAAACAAATTTTCCTAATCTTTCTGTTCAAGCGCCATCTAC”, the binding signal was 2.53 RPM ratio (pull-down/input).

Consider “GATGATTGTTCTCCCAGCTGATGAATTTACCGAATCGAGTAAACAAATTTTCCTAATCTTTCTGTTCAAGCGCCATCTAC”, for which the binding signal was 1.37 RPM ratio (pull-down/input).
